Test results: PubChem BioAssay AID618 (Sanford-Burnham Center for Chemical Genomics, 2007)
Hit rate of the full screen: of about 87,000 compounds, about 540 (0.62%) were called active. This is one part of a sample in which actives are shown more often than they occur. How the calls were made is not given here. Entries with a potency or affinity are not part of this list.

assay: inhibitors of MT1-MMP promoter transcription, cell-based, luciferase reporter, luminescence (AID 618); settings: MT1-MMP promoter luciferase reporter cells;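 further: actives suppress MT1-MMP promoter-driven transcription so potencies describe inhibitors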

SMILES | outcome
COc1ccc2nc(-c3ccccc3)[nH]c2c1 | active
Cc1ccc(NC(=O)c2ccccc2)s1 | active
COc1ccc(C(=O)NCCCN2CCCC2=O)cc1 | inactive
COC(=O)Nc1nc2ccc(C(=O)c3ccccc3)cc2[nH]1 | inactive
COc1cccc(Oc2nnnn2-c2ccccc2)c1 | inactive
Cc1cc2ccccc2c(=O)n1CC(=O)Nc1ccc2c(c1)OCCO2 | inactive
Cc1onc(-c2ccccc2)c1C(=O)Nc1cc(C(F)(F)F)ccc1N1CCOCC1 | active
Cc1ccc(Nc2cc(C)nn2-c2nc(C)cc(=O)[nH]2)cc1 | active
Fc1ccc(-c2cc(C(F)(F)F)nc(N3CCCCC3)n2)cc1 | inactive
COc1ccc(NC(=O)/C(Cl)=C(/Cl)S(=O)Cc2ccccc2)cn1 (centres undefined) | active
CCOC(=O)c1[nH]c2c(c1C)C(=O)CC(c1ccc(F)cc1)C2 (centres undefined) | active
Cc1ccc(C)c(CN2C(=O)C3(OCCCO3)c3ccccc32)c1 | inactive
Cc1ccc(C(=O)N2c3ccccc3N(Cc3ccccc3)C(=O)C2(C)C)cc1 | inactive
Cc1ccccc1-n1nc(C(=O)c2cccs2)cc(-c2nc3ccccc3[nH]2)c1=N | inactive
COc1ccc(C(NC(N)=O)c2ccccc2)cc1 (centres undefined) | inactive
COc1ccccc1Oc1ccc2c(c1)C(=O)N(c1cccc(O)c1)C2=O | inactive
Cc1cccc(OCCn2c(=O)sc3ccccc32)c1 | inactive
COc1ccc(CNC(=O)Nc2ccc(C)cc2)cc1 | inactive
CC(=O)Nc1c(O)nc(SCC(=O)Nc2sc3c(c2C#N)CCCCCC3)[nH]c1=O | inactive
COc1ccc(-c2cc3nc4n(c(=O)c3s2)CCOC4)cc1 | inactive
COc1ccc(-c2cc3nc4n(c(=O)c3s2)CCC4)cc1 | active
Cc1cccc(CSC2=NCCN2C(=O)c2ccco2)c1 | inactive
Nc1c(C(=O)Nc2ccccc2)sc2nc3c(c(-c4ccco4)c12)CCC3 | inactive

SMILES | outcome
COc1ccc2c(CC(=O)OCC(=O)c3ccc(F)cc3)coc2c1 | inactive
Cc1cc(=O)oc2cc(OCC(=O)Nc3nnc(C(C)C)s3)ccc12 | inactive
Cc1nnc(SCCn2c(N3CCN(C)CC3)nc3c2c(=O)n(C)c(=O)n3C)s1 | inactive
CC1=NC(=O)C(N=Nc2ccccc2)N1c1ccccc1 (centres undefined) | inactive
CC(C)C(NS(=O)(=O)c1ccc(Br)s1)C(=O)O (centres undefined) | inactive
COc1ccc(NC(=O)c2nc3nccc(C)n3n2)cn1 | inactive
C=CCN1C(=NC(=O)CCCC(=O)O)SC2CS(=O)(=O)CC21 (centres undefined) | inactive
CN1CCC(NC(=O)c2cccs2)CC1 | inactive
CC(C)(C)C(=O)Nc1ccc2oc(-c3cc(F)c(F)cc3Cl)nc2c1 | inactive
Cc1csc(NC(=O)CSc2nnc(-c3ccoc3C)o2)n1 | inactive
CCOC(=O)c1[nH]c(C)c(CN(Cc2ccco2)C(=O)C(F)(F)F)c1C | inactive
CC(=O)c1ccc(NC(=O)CSc2nnc(NC(=O)CN3CCOCC3)s2)cc1 | inactive
CCC(C)NCC(=O)Nc1ccc(-c2nc3cc(NC(=O)CNC(C)CC)ccc3o2)cc1 (centres undefined) | inactive
Cc1ccc(S(=O)(=O)N(CC(=O)N2CCC(C(N)=O)CC2)Cc2ccc(F)cc2)cc1 | inactive
COc1ccc(C(=O)N2CCc3cc(OC)c(OC)cc3C2)cc1OC | inactive
COc1ccccc1Nc1nc(NCCO)c2ccccc2n1 | inactive
Cc1ccc2[nH]c(=O)c(-c3noc(C(C)C)n3)cc2c1 | inactive
CCOc1ccc(NC(=O)CCN2CCN(c3ccccc3F)CC2)cc1 | inactive
CCCCOC(=O)C1C2C=C[C@]3(CN(CCCOC)C(=O)[C@H]13)O2 (some centres undefined) | inactive
COC(=O)C12CC3CC(C1)CC(n1cnc(Cl)n1)(C3)C2 | inactive
Cc1ccc2c(c1)c1c3n2CCN(C(=O)C2CC2)C3CCC1 (centres undefined) | inactive
CCc1ccc2oc(-c3ccc(N)cc3)nc2c1 | active
CC(C)N=Cc1c(O)[nH]c2ccccc12 | inactive

SMILES | outcome
COc1ccc(-c2cc(C(F)(F)F)n3nc(C(=O)N4CCCCC4)cc3n2)cc1OC | inactive
COC(=O)c1ccc(-c2nc3ccccc3o2)cc1 | inactive
COc1ccc2oc(=O)c(-c3nc(C)cs3)cc2c1 | inactive
NC(=O)c1cnn2c(C(F)(F)F)cc(-c3ccc(F)cc3)nc12 | inactive
O=C(NC1CCCCC1)NC1(C(=O)N2CCN3CCCC3C2)CCCCC1 (centres undefined) | inactive
C(=N\n1cnnc1)/c1ccc(OCc2cccc3ccccc23)cc1 | inactive
COCCn1c(C)cc(C(=O)COC(=O)c2ccc(-n3nc(C)cc3C)cc2)c1C | inactive
Cc1ccc(NC(=O)c2ccccc2)cc1 | inactive
CCOCCOC(=O)c1[nH]c2c(c1C)C(=O)CC(c1ccc(N(C)C)cc1)C2 (centres undefined) | inactive
COc1cccc(-n2nnnc2SCC(=O)Nc2cccc(C)n2)c1 | inactive
CC(C)(C)c1ccc(C2(C)NC(=O)N(CC(=O)Nc3ccc4c(c3)OCO4)C2=O)cc1 (centres undefined) | inactive
O=C(Cc1n[nH]c(=O)c2ccccc12)OCC(=O)c1ccc2c(c1)OCCO2 | active
CC1=C(C)/C(=N\OS(=O)(=O)c2ccccc2)C=CC1=O | inactive
Cc1nc2sc(C(c3cccs3)N3CCN(c4cccc(Cl)c4)CC3)c(O)n2n1 (centres undefined) | inactive
Cc1ccc(S(=O)(=O)NC2=NCN(C3CCCCC3)CN2)cc1 | inactive
COc1cccc(-c2cn3nc(C)c(C)nc3n2)c1 | inactive
Cc1nc2ccccc2nc1N1CCC(C)CC1 | inactive
O=C(CCl)N(c1ccccc1)c1c[nH]c2ccccc12 | active
CCn1c(=O)c2c3c(sc2n(C)c1=O)CCC3 | inactive
CC1=CC(C)(C)N(S(=O)(=O)c2ccc(C)cc2)c2ccccc21 | active
Cc1cc(/C=c2/sc3nc4ccccc4n3c2=O)c(C)n1-c1ccccn1 | active
COc1ccc(OCCSc2nnc3sc4ccccc4n23)cc1 | inactive
CCOC(=O)c1c(C)oc2cc3c(C(=O)OCC)c(C)oc3cc12 | inactive

SMILES | outcome
Cc1cccc(C)c1NC(=O)CSc1nnc(CCCCCNC(=O)OC(C)(C)C)o1 | inactive
Cc1cc(NC(=O)CS(=O)(=O)c2cn(Cc3ccc(F)cc3)c3ccccc23)no1 | inactive
O=C(Nc1ccc(-c2nc3ccccc3[nH]2)cc1)C1CCCO1 (centres undefined) | active
CCc1ccc2c(c1)C(C)=CC(C)(C)N2 | inactive
O=C(O)CSCC(=O)Nc1ccccc1 | inactive
CC1(C)CC(=O)C2=C(C1)Nc1ncnn1C2c1ccccn1 (centres undefined) | inactive
CCCc1cc2c(n1CCc1ccc(Cl)cc1)C(C)C1CN(C(=O)c3ccccc3)C(C)(C(=O)OC)C21 (centres undefined) | inactive
c1ccc(-n2nnc3c(N4CCOCC4)ncnc32)cc1 | active
CC(=O)N(/N=C1\Sc2ccccc2C1=O)c1cccc(C)c1 | inactive
c1ccc(OCCn2c(-c3ccco3)nc3ccccc32)cc1 | inactive
O=C(CSc1ccccc1)Nc1ccncc1 | inactive
CN=Cc1c(NC)nc2c(C)cccn2c1=O | inactive
CCOc1cc(/C=N/n2cnnc2)ccc1O | inactive
CCN(CC)CCOC(=O)c1cccc(Cl)c1 | inactive
CC(C)Cn1c(N)c(C(=O)COC(=O)c2cc(C(F)(F)F)nc3ccccc23)c(=O)n(C)c1=O | inactive
COc1cccc(NC(=O)C(=O)N2CCOCC2)c1 | inactive
O=C(O)c1n[nH]c2c1CCCCC2 | inactive
COC(=O)C(C)Sc1ncnc2c1nnn2-c1ccc(F)cc1 (centres undefined) | inactive
O=C1CCC([N+](=O)[O-])C(c2ccccc2Cl)N1 (centres undefined) | inactive
Cc1ccc(-c2nc3ccccn3c2NC(=O)c2ccco2)cc1 | inactive
COCCn1c(CNc2ccc(F)cc2)nnc1SCC(=O)Nc1ccc(OC)cc1OC | inactive
COCCCNC(=O)CCc1nc2cccnc2n1Cc1ccccc1 | inactive
Cc1ccc(S(=O)(=O)Nc2cccc3ncccc23)s1 | active

SMILES | outcome
CCOc1ccc(-c2nnc3n2N=C(c2ccc(OC)cc2)CS3)cc1 | inactive
CCOc1cccc2cc(-c3cn4cc(C)ccc4n3)c(=O)oc12 | active
Cc1cccc(-n2ncc3c(N4CCC5(CC4)OCCO5)ncnc32)c1 | inactive
CCCCCCCNC1=CC(=O)CC(c2ccco2)C1 (centres undefined) | inactive
CCCNC(=O)NC(C)C12CC3CC(CC(C3)C1)C2 (centres undefined) | inactive
Clc1ccc(-c2nnc(SCc3ccon3)o2)c(Cl)c1 | active
Cc1ccc(S(=O)(=O)NCCC(=O)Nc2nnc(C)s2)cc1 | inactive
COC(=O)c1sc(S(=O)(=O)NCc2cccs2)c(C(=O)OC)c1C | inactive
O=C(Oc1ccc(-c2ccccc2)cc1)N1CCOCC1 | inactive
CCOCCOC(=O)CCSc1n[nH]c(=O)[nH]c1=O | inactive
Cc1cc(/C=N/n2cnnc2)c(C)n1-c1ccc(OCc2ccccc2F)cc1 | inactive
CCOC(=O)CON1C(=O)c2ccccc2C1=O | inactive
CCOc1ccc(C2C(C(=O)c3cccs3)=C(O)C(=O)N2CCCn2ccnc2)cc1 (centres undefined) | inactive
CCC(=O)Nc1cc2c(cc1C(C)=O)OCCO2 | inactive
CCNc1nc(Oc2ccc(=O)[nH]n2)nc(N2CCOCC2)n1 | inactive
COC(=O)[C@@]1(Cc2ccc(OC)cc2)[C@H]2c3cc(C(=O)N4CCCC4)n(CCF)c3C[C@H]2CN1C(=O)c1ccccc1 | inactive
O=C(OCn1ncc(Br)c(Br)c1=O)c1ccccc1Cl | inactive
CNc1nnc(-c2ccncc2)s1 | inactive
Cc1cc(NC(=O)CSc2nc(C(C)C)nc3sc4c(c23)CCCC4)no1 | inactive
COc1ccc(-c2nc(-c3ccc(Br)cc3)no2)c(OC)c1 | inactive
O=C(Nc1ccc(F)cc1)c1ccccc1F | inactive
CCCCC(=O)Nc1ccc(C(=O)N2CCC(C(=O)OCC)CC2)cc1 | inactive
